Where “and” joins values, the source holds several entries; their conditions need not be identical. Identical values can stand only once. The campaign covered roughly 73,000 compounds. About 1,800 (2.5%) were called active. Inconclusive results (about 13%) are left out. The call rests on the fitted dose curve; in most records, active means well fitted activation curve with a large enough effect; inconclusive means small, poorly fitted or top-dose-only effect; inactive means no such curve, though single readings can be large or run the other way. What follows is part of a selection rich in actives, with near analogues and random picks from the rest. Entries that show only a call come without a potency.
Assay: qHTS Assay for Agonists of the Thyroid Stimulating Hormone Receptor: Activators of Intracellular cAMP Concentrations in Parental HEK 293; further: nearly all actives have a fitted effect of over 55% in size
Details: parental HEK293 CNG cAMP sensor, membrane potential fluorescence; series mostly up to 57.1 µM
Procedure, shortened: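 Counterscreen for endogenous-receptor signalling: CNG-channel HEK 293 cells report cAMP rise by membrane depolarization. After 60 min dye equilibration with 100 uM RO 20-1724, compounds incubated 30 min before bottom-read fluorescence at 590 nm.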
Potency means the concentration at half of the fitted maximal effect.

Structure (SMILES) | Potency | activation
CCS(=O)(=O)N1CCN(C(=O)c2cccs2)CC1 | inactive | –
CC(=O)N1CCN(c2ccc(NCc3ccc(C(C)C)cc3)cc2)CC1 | 3.98 µM (active) | –
CCOC(=O)N1CCN(C(=O)c2ccc(CN(c3ccc(C)c(C)c3)S(C)(=O)=O)cc2)CC1 | inactive | –
CCn1nc(NC(=O)c2ccco2)c2cc3ccc(C)cc3nc21 | inactive | –
COc1ccc(C(=O)N2CCC3(CCCN(C(c4ccccc4)c4ccccc4)C3)CC2)cc1 | inactive | –
C[C@@H](C(=O)Nc1ccc2ccccc2c1)[C@@H]1C[C@@]1(C)[C@@H](NC(=O)c1cccnc1)c1ccccc1 | inactive | –
CC1(C)OC(C(O)(c2ccccc2)c2ccccc2)C(C(O)(c2ccccc2)c2ccccc2)O1 (stereo not given) | – | 25.8% [at 11.4 µM] (inactive)
Nc1nonc1-c1nc2ccccc2n1CCC(=O)O | inactive | –
CN1CCC2(CC1)NC(=O)NC2=O | inactive | –
CC(=O)N1[C@H](C)C=C[C@]1(Cc1ccccc1)C(=O)NCc1ccccn1 | inactive | –
COc1ccc(C(=O)N2CCC3(CC2)CCN(c2ccccn2)CC3)cc1 | inactive | –
CCC[C@@H]1C[C@@]1(CCC)C(NC(=O)c1ccc(-c2ccccc2)cc1)c1cccc(Cl)c1 (stereo not given in full) | inactive | –
O=C(CSc1nnc(-c2cccnc2)n1Cc1ccco1)c1ccc(Cl)cc1 | inactive | –
CCCC(=O)C1=C(N(C)c2ccccc2)CC(C)(C)C(C(=O)OC)C1=O (stereo not given) | inactive | –
CNc1cc(-c2c(C)noc2C)ncn1 | 3.98 µM (active) | –
N#Cc1cc2[nH]c(=O)c(=O)[nH]c2cc1[N+](=O)[O-] | inactive | –
Cc1ccc(NC(=O)CSc2nnc(-c3cnccn3)n2Cc2ccco2)cc1C | inactive | –
CCn1cc(C(=O)NCc2ccc3c(c2)OCO3)c2cc(OC)c(OC)cc2c1=O | inactive | –
CCOC(=O)NCc1ccc2c(c1)OCO2 | inactive | –
Cc1ccc(Cn2c(C)nc3c(c2=O)c2nc4ccccc4nc2n3Cc2ccco2)cc1 | inactive | –
O=C(c1cccc(F)c1)N1CCC2(CCCN(Cc3ccncc3)C2)CC1 | inactive | –
COc1ccc(-c2nnc(SCC(=O)c3ccco3)n2-c2ccccc2)cc1 | inactive | –

Structure (SMILES) | Potency | activation
CC12CCC(C(=O)N3CCN(c4ncccn4)CC3)(c3nc4ccccc4nc31)C2(C)C (stereo not given) | inactive | –
CCCC(=O)N1c2ccc(-c3csc(N)n3)cc2CC1C (stereo not given) | inactive | –
COc1ccc(NC(=O)CSc2nnc(-c3cccs3)n2Cc2ccco2)cc1OC | inactive | –
Nc1nonc1-c1nc2ccccc2n1Cc1ccc(F)cc1 | 20 µM (active) | –
O=c1c2ccccc2nnn1CSc1nc2sc3c(c2c(=O)n1CC1CCCO1)CCC3 (stereo not given) | inactive | –
Cn1nnc(NC(=O)CSc2ncn[nH]2)n1 | inactive | –
COCCNC(=O)C(c1ccc(C)o1)N(Cc1cccs1)C(=O)c1snc(C(N)=O)c1N (stereo not given) | inactive | –
CCOC(=O)N1CCN(C(=O)C2CCN(c3ncnc4c3sc3cccc(F)c34)CC2)CC1 | inactive | –
CC1CCN(Cc2nc3c(c(=O)n(C)c(=O)n3C)n2CCc2ccccc2)CC1 | 5.01 µM (active) | –
c1ccc(CSc2nnc(-c3ccco3)c(-c3ccco3)n2)cc1 | inactive | –
Cc1ccc(S(=O)(=O)N2CC(=O)Nc3ccccc32)cc1C | – | -6.15% [at 11.4 µM] (inactive)
CCc1ccc(NC(=O)CSc2nc3ccccc3c(=O)n2CCN2CCOCC2)cc1 | 31.6 µM (active) | –
Brc1cc(Br)c(Oc2cc(Br)c(Br)cc2Br)cc1Br | inactive | –
Cc1cc(C)cc(C#CC2C=CC(Oc3ccc(C4CCCC4)cc3)C(CO)O2)c1 (stereo not given) | – | 16.7% [at 11.4 µM] (inactive)
Cn1c(/C(C#N)=C2/CCCCCN2)nc2ccccc21 | inactive | –
COc1cccc(Cn2c(=O)c(-c3ccccc3)nc3cnc(OC)nc32)c1 | inactive | –
COCCn1c(-c2ccc(OC)c(OC)c2)nc2ccccc21 | inactive | –
COc1cccc(Cn2c(=O)c(C)nc3cnc(Oc4ccccc4)nc32)c1 | 12.6 µM (active) | –
N[C@H](C(=O)O)c1ccc(C(=O)O)c(O)c1 | inactive | –
O=C(c1csnn1)N1CCC[C@@]2(CCN(Cc3nccs3)C2)C1 | 3.98 µM (active) | –
CCOC(=O)c1nc(-c2ccc3c(c2)OCO3)[nH]c1C | inactive | –
O=C(NCCc1ccc2c(c1)OCCO2)c1cc2ccccc2o1 | 25.1 µM (active) | –

Structure (SMILES) | Potency | activation
COc1ccc(N2C(=O)CCC(C(=O)N(C)C3CCCCC3)C2c2ccc(OC)c(OC)c2)cc1 (stereo not given) | inactive | –
Cn1c2c(c(=O)n(C)c1=O)CN(Cc1ccco1)CN2 | inactive | –
Cc1cccc(-n2ncc3c(N4CCc5ccccc54)ncnc32)c1 | inactive | –
O=C1C(c2ccccn2)=[N+]([O-])c2ccccc21 | inactive | –
NC(=O)CSC1=Nc2ccccc2C2=NC(CCC(=O)NCc3ccc(F)cc3)C(=O)N12 (stereo not given) | inactive | –
COc1ccccc1Nc1ncnc2c1oc1ccccc12 | 31.6 µM (active) | –
Fc1ccc(OCc2nn3c(Cn4nnc5ccccc54)nnc3s2)cc1 | inactive | –
CN1CCC2(CC1)CCN(S(=O)(=O)c1ccccc1)CC2 | 3.98 µM (active) | –
COc1cccc(Cn2c(=O)c(-c3cc(F)cc(F)c3)nc3cnc(OC)nc32)c1 | inactive | –
O=C(NCc1ccccc1)[C@H]1C[C@@H]1[C@H](NP(=O)(c1ccccc1)c1ccccc1)c1ccccc1 | inactive | –
COc1ccc(CCNC(=O)CSc2nc(C)nc3c2oc2ccccc23)cc1OC | inactive | –
CCOC(=O)CSc1nnc(-c2cccc(Br)c2)o1 | inactive | –
Cc1cccc(C(=O)O)c1[N+](=O)[O-] | inactive | –
CCCOc1ccc(NC(=O)C2CCCNC2=O)cc1 (stereo not given) | inactive | –
CO/N=C\[C@@H](C)[C@H](OCc1ccccc1)C(C)C | – | -0.643% [at 11.4 µM] (inactive)
CO[C@@H]1COC(=O)C/C=C\[C@H](C)[C@@H](NS(=O)(=O)c2ccc(C)cc2)COC(=O)C/C=C\[C@@H]1C | – | 2.07% [at 11.4 µM] (inactive) and 4.9% [at 11.4 µM] (inactive)
O=C(Nc1ccccc1N1CCN(c2ccccc2)CC1)c1cccc(F)c1 | 3.98 µM (active) | –
COc1ccc(C2C3=C(OC(C)=O)c4ccccc4C3=Nc3c2c(=O)n(C)c(=O)n3C)cc1 (stereo not given) | 10 µM (active) | –
CCC[C@@H]1C[C@@]1(CCC)[C@@H](NC(=O)c1ccccc1)c1ccc(C(=O)OC)cc1 | 7.94 µM (active) | –
COCCCNC(=O)CSc1nc2ccc(N3CCOCC3)cc2c(=O)n1CCc1ccccc1 | inactive | –
CN(Cc1ccco1)c1ncncc1-c1ccoc1 | inactive | –
